Measured values taken from the supplement of paper PMC7156485.
Values joined by “and” are separate entries in the source; they are usually repeats but may differ in a detail not shown here. Equal values may be shown once. ± gives the standard deviation of the averaged measurements.

Columns and labels:
Details in all cases: concentration: 10 µM; 24 h
HCC1569 [1] = test: cell number relative to DMSO (% of DMSO); higher = more cells (less growth inhibition / toxicity)
Outline: (§1)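 HCC1569 and TDF cells (800 per well, 384-well plates, RPMI with 10% FBS) were treated with compounds at 10 µM for 24 h at 37 °C, in triplicate. Cells were fixed in 3.7% formaldehyde and stained with a rabbit anti-H1.0 antibody, an AlexaFluor 647 secondary and DAPI; six fields per well were imaged at ×10. H1.0 nuclear intensity or cell number is expressed as percent of the plate DMSO control, taking the median of replicates. HCC1569 values were smoothed for positional effects.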

TDF [2] = test: as above
Outline: as §1

TDF [3] = test: H1.0 immunofluorescence intensity relative to DMSO (% of DMSO); higher = stronger H1.0 induction, active = 120 or more
Outline: as §1

HCC1569 [4] = test: H1.0 immunofluorescence intensity relative to DMSO (% of DMSO); higher = stronger H1.0 induction, active = 140 or more
Outline: as §1
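Wherever H1.0 immunofluorescence intensity relative to DMSO is given: TDF is a line of transformed human dermal fibroblasts of mesenchymal origin.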
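Wherever cell number relative to DMSO is given: TDF denotes transformed human dermal fibroblasts of mesenchymal origin.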

Row | Structure (SMILES) | cell number (HCC1569 [1]) | cell number (TDF [2]) | H1.0 immunofluorescence intensity (TDF [3]) | H1.0 immunofluorescence intensity (HCC1569 [4])
1 | C=CC1(C)CC(=O)C2(O)C(C)(O1)C(OC(C)=O)C(O)C1C(C)(C)CCC(O)C12C (centres undefined) [Forskolin] | 89.77 ± 0.53 | 105 ± 3.9 | 88.8 (inactive) | 96.6 (inactive)
2 | Cn1cnc2c1c(=O)[nH]c(=O)n2C [Theobromine] | 104 ± 3 | 99 ± 6.1 | 96.4 (inactive) | 95.9 (inactive)
3 | CCCC(=O)O[C@]1(C(=O)CO)CC[C@H]2[C@@H]3CCC4=CC(=O)CC[C@]4(C)[C@H]3[C@@H](O)C[C@@]21C [(11beta)-11,21-dihydroxy-3,20-dioxopregn-4-en-17-yl butyrate] | 97.4 | 106 | 84.9 (inactive) | 102 (inactive)
4 | CC(=O)OC(C)C[N+](C)(C)C.[Cl-] (stereo not drawn) [Acetyl-beta-methylcholine chloride] | 110 | 94.7 | 96.2 (inactive) | 88.4 (inactive)
5 | NC(CO)C(=O)NNCc1ccc(O)c(O)c1O (centres undefined) [Benserazide] | 95.2 | 82 | 101 (inactive) | 97.6 (inactive)
6 | CCCCCCCOc1cc2c(cc1/C(C)=C/c1ccc(C(=O)O)cc1)C(C)(C)CCS2(=O)=O | 96.9 | 101 | 88.9 (inactive) | 102 (inactive)
7 | CCN1CCCC1CNC(=O)c1cc(S(N)(=O)=O)ccc1OC (single isomer, unassigned; (-)) [(-)-Sulpiride] | 99.4 | 101 | 90.9 (inactive) | 98.5 (inactive)
8 | CC(=O)ONC1=c2ccccc2=NC1=C1C(=O)Nc2cc(Br)ccc21 | 55.8 | 51.1 | 116 (inactive) | 188 (active)
9 | O=C(O)C(O)C(O)C(=O)O.O=C(c1ccc(F)cc1)C1CCN(CCn2c(=O)[nH]c3ccccc3c2=O)CC1 [Ketanserin tartrate] | 96.9 | 93.1 | 106 (inactive) | 104 (inactive)
10 | CC1(C)CC=C(c2ccccc2)c2cc(/C=C/c3ccc(C(=O)O)cc3)ccc21 | 99.1 | 91.6 | 101 (inactive) | 111 (inactive)
11 | COC(=O)C1C(O)CCC2CN3CCc4c([nH]c5ccccc45)C3CC21.Cl (centres undefined) [Rauwolscine] | 103 | 99.5 | 95.5 (inactive) | 95.6 (inactive)
12 | O=S1(=O)CCN(CN2CCS(=O)(=O)NC2)CN1 | 98.4 | 99.3 | 88.2 (inactive) | 94 (inactive)
13 | CNC(=O)c1cc2c(cn1)[nH]c1ccccc12 [N-Methyl-beta-carboline-3-carboxamide] | 107 | 111 | 87.9 (inactive) | 85.2 (inactive)
14 | OC(CS)C(O)CS (centres undefined) | 103 | 104 | 93.7 (inactive) | 102 (inactive)
15 | CN(C)c1cc2c(Nc3ccc4c(cnn4Cc4ccccc4)c3)ncnc2cn1 | 82.9 | 90.4 | 113 (inactive) | 118 (inactive)
16 | Cc1ccc(S(=O)(=O)C=CC#N)cc1 | 68.3 and 78.4 | 103 and 100 | 98.9 (inactive) and 92.5 (inactive) | 191 (active) and 104 (inactive)
17 | O=C1CN(/N=C/c2ccc(-c3ccc([N+](=O)[O-])cc3)o2)C([O-])=N1.[Na+] | 93.8 | 104 | 97.3 (inactive) | 111 (inactive)
18 | COc1ccc(CC2c3cc(OC)c(OC)cc3CC[N+]2(C)C)cc1OC.[I-] (centres undefined) [Laudanosine methiodide] | 101 | 112 | 91.3 (inactive) | 93.6 (inactive)
19 | CC(=O)O.CN=C(N)NCCCC(N)C(=O)O [NG-Monomethyl-L-arginine acetate] | 100 | 102 | 95.6 (inactive) | 101 (inactive)
20 | CC(N)C1CCC(C(=O)Nc2ccncc2)CC1.Cl.Cl.O (centres undefined) | 109 | 104 | 97.1 (inactive) | 102 (inactive)
21 | Nc1ccc(CCNc2ncnc3c2ncn3C2OC(CO)C(O)C2O)cc1 (centres undefined) [N6-2-(4-Aminophenyl)ethyladenosine] | 101 | 109 | 85.9 (inactive) | 94 (inactive)
22 | CC(C)NCC(O)c1ccc(NS(C)(=O)=O)cc1.Cl (centres undefined) [Sotalol.HCl] | 102 | 111 | 88.1 (inactive) | 99 (inactive)
23 | CCC(=C(c1ccccc1)c1ccc(OCCN(C)C)cc1)c1ccccc1 [Tamoxifen] | 103 | 99.1 | 97.7 (inactive) | 114 (inactive)
24 | CC(C)c1[nH]n(-c2c(Cl)cccc2Cl)c2nc(Cc3ccc(OCCO)cc3)nc(=O)c1-2 [Cdk/Crk Inhibitor] | 55 | 26.7 | 131 (active) | 143 (active)
25 | CN(C)CCOc1cc(-c2cn[nH]c2)ccc1NC(=O)C1COc2ccccc2O1 (centres undefined) | 103 | 95.7 | 87.3 (inactive) | 112 (inactive)
26 | COc1ccnc(CS(=O)c2nc3cc(OC(F)F)ccc3[n-]2)c1OC.O.[Na+] (centres undefined) | 104 | 92.8 | 95.7 (inactive) | 100 (inactive)

Row | Structure (SMILES) | cell number (HCC1569 [1]) | cell number (TDF [2]) | H1.0 immunofluorescence intensity (TDF [3]) | H1.0 immunofluorescence intensity (HCC1569 [4])
27 | O=C1CCC(c2ccc(-n3ccnc3)cc2)=NN1 [Imazodan] | 95.5 | 93.8 | 103 (inactive) | 118 (inactive)
28 | COCCCOc1ccnc(CS(=O)c2nc3ccccc3[n-]2)c1C.[Na+] (centres undefined) | 101 | 90.9 | 103 (inactive) | 106 (inactive)
29 | O=C(O)C(=S)Cc1ccc(I)cc1 [(2Z)-3-(4-iodophenyl)-2-sulfanyl-2-propenoic acid] | 106 | 104 | 95.6 (inactive) | 94.8 (inactive)
30 | COc1cc2c(CCNC(C)=O)c[nH]c2cc1O [6-Hydroxymelatonin] | 100 | 110 | 91.4 (inactive) | 94 (inactive)
31 | CCC(=O)OC(OP(=O)(CCCCc1ccccc1)CC(=O)N1CC(C2CCCCC2)CC1C(=O)O)C(C)C (centres undefined) [Fosinopril] | 99.8 | 86 | 96 (inactive) | 101 (inactive)
32 | CCCCCCCCCCCCCCCCOCC(COP(=O)([O-])OCC[N+](C)(C)C)OC (centres undefined) [1-Hexadecyl-2-methylglycero-3 PC] | 101 | 95.4 | 104 (inactive) | 102 (inactive)
33 | O=[NH+]C=C1C=CN(CN2C=CC(=C[NH+]=O)C=C2)C=C1.[Br-].[Br-] [1,1'-methylenebis(4-(nitrosomethyl)pyridinium) bromide] | 105 | 99 | 89.7 (inactive) | 93.7 (inactive)
34 | CCCC[C@@H](C=O)NC(=O)[C@H](CC(C)C)NC(=O)[C@H](CC(C)C)NC(C)=O | 47.1 | 32.2 | 160 (active) | 150 (active)
35 | COc1cc(-c2oc3cc(O)cc(O)c3c(=O)c2O)ccc1O [Isorhamnetine] | 97.1 | 97.1 | 97.1 (inactive) | 116 (inactive)
36 | COc1cc(OC)cc(C(CNc2ncnc3c2ncn3C2OC(CO)C(O)C2O)c2ccccc2C)c1 (centres undefined) | 101 | 103 | 94.5 (inactive) | 100 (inactive)
37 | Cc1ccc(NC2=CC(=O)c3sc(C)nc3C2=O)cc1 | 27.9 | 14.5 | 122 (active) | 104 (inactive)
38 | Cl.Clc1cccc(Cl)c1NC1=NCCN1 [Clonidine hydrochloride] | 99.2 | 103 | 94.1 (inactive) | 90 (inactive)
39 | CCCCCC=CCC=CCC=CC=CC1CCCC(=O)O1 (racemic) | 106 | 97 | 98.2 (inactive) | 103 (inactive)
40 | Clc1ccc(C(Cn2ccnc2)OCc2csc3c(Cl)cccc23)c(Cl)c1.O=[N+]([O-])O (centres undefined) | 88.9 | 100 | 96.8 (inactive) | 119 (inactive)
41 | N#CC(=Cc1ccc(O)cc1)C(N)=C(C#N)C#N | 99 | 96.7 | 95.4 (inactive) | 110 (inactive)
42 | CC(C)CN(CC(O)C(Cc1ccccc1)NC(=O)OC1CCOC1)S(=O)(=O)c1ccc(N)cc1 (centres undefined) [Amprenavir] | 103 | 101 | 100 (inactive) | 108 (inactive)
43 | O=C(c1ccc2c(c1)OCCO2)N1CCCCC1 | 105 | 92.2 | 96.7 (inactive) | 107 (inactive)
44 | COc1cc2c(cc1O)CCC1C2CCC2(C)C(O)CCC12 (centres undefined) [2-methoxyestradiol] | 54.3 | 11.5 | 156 (active) | 156 (active)
45 | CC1=NN(c2ccc(C(=O)O)cc2)C(=O)/C1=C\c1ccc(-c2cc(C)c(C)cc2[N+](=O)[O-])o1 | 89.5 | 87.2 | 84.9 (inactive) | 108 (inactive)
46 | CC(C=CC1=C(C)CCCC1(C)C)=CC=CC(C)=CC(=O)O [13-cis Retinoic acid] | 98.1 ± 4.4 | 104 ± 2.9 | 92.9 (inactive) | 111 (inactive)
47 | Cl.NC12CC3CC(CC(C3)C1)C2 [Amantadine.HCl] | 103 | 103 | 92.2 (inactive) | 99 (inactive)
48 | COc1cc2ncn(-c3cc(OCc4ccc(S(C)(=O)=O)cc4)c(C(N)=O)s3)c2cc1OC [Polo-like Kinase Inhibitor I] | 104 | 96.2 | 92.8 (inactive) | 112 (inactive)
49 | CC12CCC(=O)C=C1CCC1C2C(O)CC2(C)C(C(=O)CO)CCC12 (centres undefined) [Corticosterone] | 101 ± 2.6 | 103.3 ± 0.6 | 92.8 (inactive) | 100 (inactive)
50 | CCOC([O-])=Nc1c[n+](N2CCOCC2)no1 [Molsidomine] | 106 ± 1.7 | 96.4 ± 7.5 | 101 (inactive) | 94 (inactive)
51 | Nc1ncnc2n[nH]c(Nc3ccc(F)cc3)c12 | 95.7 | 102 | 90.1 (inactive) | 118 (inactive)
